Experimental data from the supplement of paper PMC10127200.
Counter-ions that a name gives are not always drawn.

How the values were obtained:
Experiment in all cases: Euclidean distance of Cell Painting phenotypic profile (signed KS, 77 features) to DMSO centroid (dimensionless distance); 5 or 10 uM (library dependent); higher = stronger phenotypic change vs DMSO (phenoactivity)
Conditions in all cases: 48 h
786-O = tested on: 786-O
Outline: (§1)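 Phenoactivity is defined as the Euclidean distance from a compound profile to the median vehicle profile. Each profile comprised 77 Harmony features, scored as signed Kolmogorov-Smirnov statistics versus same-plate vehicle wells, then plate-position corrected, correlation-weighted and replicate-averaged at the top dose. Five cancer lines and one healthy fibroblast line were exposed to library compounds for 48 h at 10 or 5 uM (0.1% DMSO final).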

A549 = tested on: A549
Outline: as §1

DU145 = tested on: DU145
Outline: as §1

FB = tested on: FB
Outline: as §1

HEPG2 = tested on: HEPG2
Outline: as §1

OVCAR4 = tested on: OVCAR4
Outline: as §1

Row | SMILES | Euclidean distance (786-O) | Euclidean distance (A549) | Euclidean distance (DU145) | Euclidean distance (FB) | Euclidean distance (HEPG2) | Euclidean distance (OVCAR4)
1 | CO[C@H]1C[C@H](O[C@@H]2/C(C)=C/C[C@@H]3C[C@@H](C[C@]4(CC[C@H](C)[C@@H](C5CCCCC5)O4)O3)OC(=O)[C@@H]3C=C(C)/C(=N/O)[C@H]4OC/C(=C\C=C\[C@@H]2C)[C@]43O)O[C@@H](C)[C@@H]1O [Selamectin] | 1.94 | 3.16 | 6.67 | 1.24 | 0.681 | 1.04
2 | CCCCC1OC(=O)c2ccccc21 (stereo unspecified) [3-n-Butylphathlide] | 1.36 | 0.948 | 0.834 | 1.38 | 0.575 | 1.15
3 | NC(=O)C(c1ccccc1)(c1ccccc1)[C@@H]1CCN(CCc2ccc3c(c2)CCO3)C1 [Darifenacin HBr] | 1.59 | 0.89 | 0.786 | 1.4 | 1.11 | 1.04
4 | NC1=NCC2c3ccccc3Cc3ccccc3N12 (stereo unspecified) [Epinastine HCl] | 1.16 | 1.15 | 1.13 | 1.2 | 0.717 | 1.43
5 | Cc1ccccc1C(=O)Nc1ccc(C(=O)N2CCCC(N(C)C)c3ccccc32)cc1 (stereo unspecified) [Mozavaptan] | 0.843 | 0.928 | 1.17 | 0.813 | 0.445 | 0.913
6 | CC1(C)CCC(CN2CCN(c3ccc(C(=O)NS(=O)(=O)c4ccc(NCC5CCOCC5)c([N+](=O)[O-])c4)c(Oc4cnc5[nH]ccc5c4)c3)CC2)=C(c2ccc(Cl)cc2)C1 | 2.06 | 1.55 | 1.25 | 0.81 | 1.11 | 1.16
7 | CC[C@H](Nc1ncnc2[nH]cnc12)c1oc2ccccc2c(=O)c1-c1cccc(F)c1 [Tenalisib (RP6530)] | 0.975 | 0.66 | 0.791 | 1.47 | 0.466 | 0.678
8 | Cc1ccc(/C=C2/C(=O)C3(C)CCC2C3(C)C)cc1 (stereo unspecified) [4-Methylbenzylidene camphor] | 1.01 | 1.2 | 0.926 | 0.895 | 0.613 | 1.22
9 | Nc1nc(NC2CC2)c2ncn([C@H]3C=C[C@@H](CO)C3)c2n1 [Abacavir] | 1.46 | 0.752 | 1.02 | 1.21 | 0.494 | 1.25
10 | C[C@H](NCc1ccc(OCc2cccc(F)c2)cc1)C(N)=O [Safinamide Mesylate] | 0.672 | 0.63 | 0.559 | 0.645 | 0.55 | 1.14
11 | CN1CCC[C@@H]1CCO[C@](C)(c1ccccc1)c1ccc(Cl)cc1 [Clemastine Fumarate] | 1.5 | 1.22 | 1.59 | 1.96 | 2.11 | 1.18
12 | CCN1C(=O)C=CC1=O [N-Ethylmaleimide (NEM)] | 3.6 | 1.27 | 1.23 | 1.58 | 0.6 | 1.06
13 | COC(=O)[C@H](c1ccccc1Cl)N1CCc2sccc2C1 [Clopidogrel] | 2.53 | 2.3 | 2.44 | 2.99 | 1.3 | 2.4
14 | CN(C)CC/C=C1/c2ccccc2Sc2ccc(Cl)cc21 [Chlorprothixene] | 1.17 | 0.711 | 1.22 | 1.27 | 1.86 | 1.33
15 | COC(=O)c1ccc(O)cc1 [Methyl 4-hydroxybenzoate] | 0.944 | 0.453 | 0.654 | 0.862 | 0.627 | 1.19
16 | CC(C)Nc1cc(-c2c[nH]c(C(=O)N[C@H](CO)c3cccc(Cl)c3)c2)c(Cl)cn1 | 2.42 | 4.11 | 3.64 | 3.51 | 1.79 | 3.1

Row | SMILES | Euclidean distance (786-O) | Euclidean distance (A549) | Euclidean distance (DU145) | Euclidean distance (FB) | Euclidean distance (HEPG2) | Euclidean distance (OVCAR4)
17 | CNCCCC12CCC(c3ccccc31)c1ccccc12 [Maprotiline HCl] | 0.958 | 1.1 | 1.11 | 2.09 | 1.53 | 0.98
18 | C[C@@H](Oc1cc(-n2cnc3ccc(CN4CCN(C)CC4)cc32)sc1C(N)=O)c1ccccc1C(F)(F)F | 3.44 | 3.82 | 4.26 | 3.6 | 3.95 | 2.85
19 | Cc1cc(Cl)ccc1OCCCC(=O)NO [Droxinostat] | 1.32 | 1.68 | 0.991 | 1.3 | 1.07 | 0.782
20 | Cc1c(-c2ccnn2C)cc(C(=O)NCc2ccc(S(C)(=O)=O)cn2)c(=O)n1-c1cccc(C(F)(F)F)c1 [Alvelestat (AZD9668)] | 1.01 | 1.73 | 1.04 | 1.06 | 0.869 | 0.81
21 | Cn1c(=O)c2c(ncn2CC(O)CO)n(C)c1=O (stereo unspecified) [Dyphylline] | 1.02 | 0.909 | 0.59 | 1.07 | 1.05 | 1.59
22 | CCCCc1nc(C)c(CC(=S)N(C)C)c(=O)n1Cc1ccc(-c2ccccc2-c2nnn[nH]2)cc1 [Fimasartan] | 0.829 | 0.807 | 0.902 | 0.862 | 0.679 | 0.989
23 | Nc1ccc(O)c(C(=O)O)c1 [Mesalamine] | 1.49 | 0.636 | 2.08 | 1.06 | 0.538 | 1.24
24 | CC(=O)OCC1=C(C(=O)O)N2C(=O)[C@@H](NC(=O)CSc3ccncc3)[C@H]2SC1 [Cephapirin Benzathine] | 1.51 | 0.954 | 0.791 | 1.16 | 0.75 | 0.965
25 | O=C(Nc1ccc(O)cc1)c1ccccc1O [Osalmid] | 1.02 | 0.634 | 1.01 | 1.27 | 0.744 | 0.853
26 | O=C(Nc1ccc(Oc2ccc(Cl)cc2)c(Cl)c1)c1cc(I)cc(I)c1O [Rafoxanide] | 1.36 | 1.72 | 1.23 | 1.19 | 1.44 | 1.54
27 | CC(C[N+](C)(C)C)OC(N)=O (stereo unspecified) [Bethanechol chloride] | 1.22 | 0.995 | 0.866 | 0.979 | 1.03 | 0.949
28 | COc1cc2c(cc1OC)C(=O)C(CC1CCN(Cc3ccccc3)CC1)C2 (stereo unspecified) [Donepezil] | 0.813 | 1.25 | 0.73 | 0.785 | 1.27 | 1.27
29 | CCc1nc(C(N)=O)c(Nc2ccc(N3CCC(N4CCN(C)CC4)CC3)c(OC)c2)nc1NC1CCOCC1 [Gilteritinib (ASP2215)] | 2.93 | 3.06 | 3.49 | 3.66 | 3.86 | 2.89
30 | OCc1ccc(Cl)cc1Cl [2.4-dichlorobenzyl alcohol] | 0.68 | 0.36 | 1.13 | 0.663 | 0.329 | 1.56
31 | CC(=O)N1CCN(CCOc2ccc(C3CCN(C4=Nn5c(nnc5C(F)(F)F)CC4)CC3)cc2)CC1 | 1.54 | 0.992 | 1.22 | 1.76 | 2.06 | 2.66
